Of roughly 7,900 targets only a part is listed; those with a hit were picked by preference. About 0.6% of all pairs of compound and target were hits. Unmarked numbers belong to inactive results.

UniProt Q9BS92, sequence (Q9BS92 whole entry, looked up): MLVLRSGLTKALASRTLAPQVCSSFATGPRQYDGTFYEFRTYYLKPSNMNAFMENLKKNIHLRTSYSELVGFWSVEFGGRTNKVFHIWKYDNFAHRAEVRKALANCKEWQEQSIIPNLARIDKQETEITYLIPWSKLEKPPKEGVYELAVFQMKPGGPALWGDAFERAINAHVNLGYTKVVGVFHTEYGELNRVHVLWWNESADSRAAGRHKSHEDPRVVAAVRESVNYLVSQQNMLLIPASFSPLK
UniProt Q8IXH7, sequence (Q8IXH7 whole entry, looked up): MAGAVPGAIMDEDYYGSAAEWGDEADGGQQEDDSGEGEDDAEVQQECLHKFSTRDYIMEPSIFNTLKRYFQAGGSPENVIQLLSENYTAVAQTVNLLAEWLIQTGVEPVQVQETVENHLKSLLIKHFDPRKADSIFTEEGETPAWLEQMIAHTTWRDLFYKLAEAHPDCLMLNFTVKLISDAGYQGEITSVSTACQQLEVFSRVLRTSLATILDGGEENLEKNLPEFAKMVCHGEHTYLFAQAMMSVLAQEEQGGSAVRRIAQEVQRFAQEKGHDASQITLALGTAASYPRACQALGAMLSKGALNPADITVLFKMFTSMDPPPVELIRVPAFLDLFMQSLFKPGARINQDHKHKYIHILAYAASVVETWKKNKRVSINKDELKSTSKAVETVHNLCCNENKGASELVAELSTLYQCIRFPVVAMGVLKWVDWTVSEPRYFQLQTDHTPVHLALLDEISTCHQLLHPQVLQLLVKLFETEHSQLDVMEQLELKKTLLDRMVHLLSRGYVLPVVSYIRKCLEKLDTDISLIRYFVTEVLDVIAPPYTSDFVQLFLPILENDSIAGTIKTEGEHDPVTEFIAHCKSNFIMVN
UniProt Q86TA1, sequence (Q86TA1 whole entry, looked up): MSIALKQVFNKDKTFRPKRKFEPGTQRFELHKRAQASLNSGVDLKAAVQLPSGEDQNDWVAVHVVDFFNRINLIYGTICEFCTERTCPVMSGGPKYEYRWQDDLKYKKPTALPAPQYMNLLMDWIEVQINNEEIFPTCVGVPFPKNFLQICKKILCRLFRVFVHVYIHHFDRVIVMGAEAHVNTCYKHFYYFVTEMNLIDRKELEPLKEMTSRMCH
UniProt Q9H3L0, sequence (Q9H3L0 whole entry, looked up): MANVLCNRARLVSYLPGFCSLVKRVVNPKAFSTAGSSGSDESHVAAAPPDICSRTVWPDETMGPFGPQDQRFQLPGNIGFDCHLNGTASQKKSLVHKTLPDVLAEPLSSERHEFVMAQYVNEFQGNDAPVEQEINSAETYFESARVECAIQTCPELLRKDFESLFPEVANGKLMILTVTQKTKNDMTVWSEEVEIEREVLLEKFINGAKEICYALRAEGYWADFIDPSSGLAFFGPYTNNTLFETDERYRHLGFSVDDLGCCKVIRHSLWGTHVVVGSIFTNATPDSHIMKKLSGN
UniProt O75438, sequence (O75438 whole entry, looked up): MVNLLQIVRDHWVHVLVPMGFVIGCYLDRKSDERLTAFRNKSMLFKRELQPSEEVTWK
UniProt Q92686, sequence (Q92686 whole entry, looked up): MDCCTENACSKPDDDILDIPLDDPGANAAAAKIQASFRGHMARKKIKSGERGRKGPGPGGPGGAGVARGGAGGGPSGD
UniProt P30414, sequence (P30414 whole entry, looked up): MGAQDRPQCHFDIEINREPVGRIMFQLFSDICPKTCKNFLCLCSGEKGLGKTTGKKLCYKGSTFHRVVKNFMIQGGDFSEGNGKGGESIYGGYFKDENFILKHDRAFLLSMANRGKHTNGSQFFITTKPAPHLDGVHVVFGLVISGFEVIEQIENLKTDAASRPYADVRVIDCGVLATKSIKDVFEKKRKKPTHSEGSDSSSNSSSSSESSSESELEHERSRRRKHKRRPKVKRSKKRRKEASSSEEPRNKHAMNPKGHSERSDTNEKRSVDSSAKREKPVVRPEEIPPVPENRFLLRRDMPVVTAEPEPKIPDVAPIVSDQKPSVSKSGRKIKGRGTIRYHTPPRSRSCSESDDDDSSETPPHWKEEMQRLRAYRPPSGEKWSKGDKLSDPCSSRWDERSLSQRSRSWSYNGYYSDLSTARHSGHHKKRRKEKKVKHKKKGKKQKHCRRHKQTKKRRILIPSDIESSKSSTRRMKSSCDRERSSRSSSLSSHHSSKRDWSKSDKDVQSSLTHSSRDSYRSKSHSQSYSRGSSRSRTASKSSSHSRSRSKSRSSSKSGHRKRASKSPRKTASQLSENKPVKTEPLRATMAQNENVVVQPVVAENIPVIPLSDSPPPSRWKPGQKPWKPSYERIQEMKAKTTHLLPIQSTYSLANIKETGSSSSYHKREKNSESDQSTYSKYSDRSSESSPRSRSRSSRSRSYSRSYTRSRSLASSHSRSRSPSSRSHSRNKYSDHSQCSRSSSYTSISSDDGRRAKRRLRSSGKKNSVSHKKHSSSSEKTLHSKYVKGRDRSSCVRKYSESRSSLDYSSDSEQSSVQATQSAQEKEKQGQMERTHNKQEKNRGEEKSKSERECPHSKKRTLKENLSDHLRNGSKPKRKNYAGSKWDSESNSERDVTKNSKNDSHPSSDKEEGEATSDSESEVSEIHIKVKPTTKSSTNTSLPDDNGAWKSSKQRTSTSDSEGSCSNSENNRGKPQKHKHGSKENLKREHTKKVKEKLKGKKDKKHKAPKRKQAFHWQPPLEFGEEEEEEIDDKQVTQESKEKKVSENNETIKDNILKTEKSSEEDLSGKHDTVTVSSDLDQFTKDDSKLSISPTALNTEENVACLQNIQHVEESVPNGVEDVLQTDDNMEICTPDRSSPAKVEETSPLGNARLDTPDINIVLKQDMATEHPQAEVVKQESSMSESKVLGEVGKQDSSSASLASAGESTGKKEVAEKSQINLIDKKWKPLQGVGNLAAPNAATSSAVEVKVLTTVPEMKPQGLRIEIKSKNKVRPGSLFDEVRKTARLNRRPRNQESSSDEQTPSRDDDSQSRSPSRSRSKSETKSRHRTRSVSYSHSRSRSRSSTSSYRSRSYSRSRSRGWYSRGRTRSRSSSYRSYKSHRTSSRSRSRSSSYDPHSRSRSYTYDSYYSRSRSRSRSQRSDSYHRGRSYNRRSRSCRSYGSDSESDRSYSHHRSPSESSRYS
UniProt P40261, sequence (P40261 whole entry, looked up): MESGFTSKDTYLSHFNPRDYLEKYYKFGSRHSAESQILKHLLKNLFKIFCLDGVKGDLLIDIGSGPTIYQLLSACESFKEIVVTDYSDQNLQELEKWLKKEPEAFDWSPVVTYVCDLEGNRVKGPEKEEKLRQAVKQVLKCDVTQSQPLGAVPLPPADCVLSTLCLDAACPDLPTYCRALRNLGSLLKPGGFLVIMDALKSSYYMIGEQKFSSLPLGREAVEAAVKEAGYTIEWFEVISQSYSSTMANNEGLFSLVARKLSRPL
UniProt Q9BVC4, sequence (Q9BVC4 whole entry, looked up): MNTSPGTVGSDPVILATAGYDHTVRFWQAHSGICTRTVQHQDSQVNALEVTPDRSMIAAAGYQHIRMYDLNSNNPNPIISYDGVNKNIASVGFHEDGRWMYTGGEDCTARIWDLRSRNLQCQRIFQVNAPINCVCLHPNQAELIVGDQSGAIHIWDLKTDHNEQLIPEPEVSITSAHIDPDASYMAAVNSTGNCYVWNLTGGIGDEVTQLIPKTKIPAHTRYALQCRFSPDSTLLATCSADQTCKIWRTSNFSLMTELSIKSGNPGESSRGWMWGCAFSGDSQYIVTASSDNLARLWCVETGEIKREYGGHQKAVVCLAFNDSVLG
UniProt P48645, sequence (P48645 whole entry, looked up): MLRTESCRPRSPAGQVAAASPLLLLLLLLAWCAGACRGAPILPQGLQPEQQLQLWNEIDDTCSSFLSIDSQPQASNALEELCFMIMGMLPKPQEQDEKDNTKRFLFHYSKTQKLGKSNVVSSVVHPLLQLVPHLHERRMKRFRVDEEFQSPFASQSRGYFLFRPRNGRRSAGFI
UniProt Q8N5F7, sequence (Q8N5F7 whole entry, looked up): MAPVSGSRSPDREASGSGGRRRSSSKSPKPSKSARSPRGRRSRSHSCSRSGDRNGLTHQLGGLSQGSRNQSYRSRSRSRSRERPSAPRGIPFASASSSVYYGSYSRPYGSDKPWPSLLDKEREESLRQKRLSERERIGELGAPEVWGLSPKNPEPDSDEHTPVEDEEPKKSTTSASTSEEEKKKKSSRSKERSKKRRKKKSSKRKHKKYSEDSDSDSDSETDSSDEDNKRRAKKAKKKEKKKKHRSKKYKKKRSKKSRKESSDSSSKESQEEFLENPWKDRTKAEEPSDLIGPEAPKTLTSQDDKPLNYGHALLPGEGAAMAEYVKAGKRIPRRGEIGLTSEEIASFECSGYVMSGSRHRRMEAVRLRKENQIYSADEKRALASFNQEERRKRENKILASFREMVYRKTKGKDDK
UniProt Q70IA6, sequence (Q70IA6 whole entry, looked up): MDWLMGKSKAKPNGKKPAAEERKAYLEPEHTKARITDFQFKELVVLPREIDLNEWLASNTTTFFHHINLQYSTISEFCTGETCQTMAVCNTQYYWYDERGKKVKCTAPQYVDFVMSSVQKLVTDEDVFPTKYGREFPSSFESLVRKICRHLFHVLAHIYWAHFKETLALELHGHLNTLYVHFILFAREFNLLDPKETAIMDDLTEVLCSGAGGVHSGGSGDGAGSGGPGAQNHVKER
UniProt O75052, sequence (O75052 whole entry, looked up): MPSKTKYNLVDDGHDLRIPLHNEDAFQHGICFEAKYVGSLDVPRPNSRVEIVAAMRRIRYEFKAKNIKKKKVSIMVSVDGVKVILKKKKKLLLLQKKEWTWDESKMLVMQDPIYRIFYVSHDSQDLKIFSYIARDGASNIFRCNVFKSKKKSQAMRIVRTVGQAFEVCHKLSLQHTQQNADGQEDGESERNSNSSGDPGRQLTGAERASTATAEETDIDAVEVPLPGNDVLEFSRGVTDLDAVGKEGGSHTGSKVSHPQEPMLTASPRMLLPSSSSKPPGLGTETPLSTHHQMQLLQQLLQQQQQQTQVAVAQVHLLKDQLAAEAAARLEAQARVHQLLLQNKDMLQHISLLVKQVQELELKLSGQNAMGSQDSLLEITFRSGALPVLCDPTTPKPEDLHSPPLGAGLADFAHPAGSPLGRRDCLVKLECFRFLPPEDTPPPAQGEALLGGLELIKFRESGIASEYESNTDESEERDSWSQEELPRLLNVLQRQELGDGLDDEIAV

Compound in the first experiment: CCCc1cc(C)[nH]c(=O)c1CNC(=O)c1cc(-c2ccnc(N3CCN(C)CC3)c2)cc2c1cnn2C(C)C
The experiment can be described thus: log2 fold change, soluble protein after heating vs DMSO (PISA); higher = thermal stabilisation; K562 cells, 10 uM, 30 min; active = over 0.2 and 3.5 SD of the protein, either way, in both replicates (recomputed). In short, it runs like this:
(§1)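 Values are thermal stability changes relative to control samples and are taken from duplicates. They are stated as log2 fold changes. Before quantification by TMTpro 16plex LC-MS/MS with equalised channel sums, K562 cells at 2×10^6 cells/mL were treated with 10 μM compound for 30 min, heated in aliquots for 3 min across 48°C-58°C, pooled, extracted in PBS with 0.5% NP-40 at 4°C, and centrifuged at 21,000xg for 90 min to give the soluble supernatant.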
Take NA (UniProt J3KR12): the log2 fold change was -0.046.

With NIPSNAP3B (UniProt Q9BS92), the log2 fold change is -0.001.

Regarding NAP1L1 (UniProt B7Z9C2), the log2 fold change was -0.109.

In the case of NA, A0A494C071, the log2 fold change is -0.159.

Compound in a further experiment: CCN(CC)Cc1ccc2cc(COC(=O)Nc3ccc(C(=O)NO)cc3)ccc2c1 [givinostat]
The description is as above. A digest of the protocol: as §1
Take NMU (UniProt P48645): the log2 fold change was 0.001.

In the case of NKTR (UniProt P30414), the log2 fold change was 0.532.

With NOS1AP (UniProt O75052), the log2 fold change was -0.117.

Consider NAGPA (UniProt Q9UK23), for which the log2 fold change was 0.002.

As to NDUFB1 (UniProt O75438), the log2 fold change is -0.015.

OAF (UniProt Q86UD1): the log2 fold change was -0.071.

Turning to NEU3 isoform 2 (UniProt Q9UQ49), the log2 fold change was 0.189.

For MRM2 (UniProt Q9UI43), the log2 fold change is 0.001.

Regarding MITF (UniProt O75030), the log2 fold change is -0.002.

Turning to NKAP (UniProt Q8N5F7), the log2 fold change is 0.044.

With NOLC1 isoform 3 (UniProt Q14978), the log2 fold change was -0.02.

For MORC2 (UniProt Q9Y6X9), the log2 fold change was 0.026.

As for MOB3B (UniProt Q86TA1), the log2 fold change was 0.174.

Consider NDUFA7 (UniProt M0R0N0), for which the log2 fold change is 0.104.

Regarding NNMT (UniProt P40261), the log2 fold change was -0.076.

Consider MT-ND2 (UniProt P03891), for which the log2 fold change was 0.006.

With MLST8 (UniProt Q9BVC4), the log2 fold change was -0.058.

As to NUDT6 (UniProt P53370), the log2 fold change was -0.027.

As to MYH16 (UniProt Q9H6N6), the log2 fold change is -0.072.

Consider MOB2 isoform 3 (UniProt Q70IA6), for which the log2 fold change was 0.061.

For OGFOD2 (UniProt Q6N063), the log2 fold change was -0.041.

For the target MMADHC (UniProt Q9H3L0), the log2 fold change is 0.04.

For NELFCD (UniProt Q8IXH7), the log2 fold change was 0.167.

Turning to NIPSNAP3B (UniProt Q9BS92), the log2 fold change is -0.088.

Consider NAP1L1 (UniProt B7Z9C2), for which the log2 fold change was -0.053.

With NRGN (UniProt Q92686), the log2 fold change is -0.034.

In the case of MYO19 (UniProt Q96H55), the log2 fold change was 0.143.

Compound in a further experiment: CCN(CCCOc1ccc2c(Nc3cc(CC(=O)Nc4cccc(F)c4)[nH]n3)ncnc2c1)CCOP(=O)(O)O [barasertib]
The experiment is described as above. In short, it runs like this: as §1
As to NPC1L1 (UniProt Q9UHC9), the log2 fold change was -0.037.

As for NMU (UniProt P48645), the log2 fold change was 0.002.

For NKTR (UniProt P30414), the log2 fold change was 0.042.

Turning to OVCA2 (UniProt Q8WZ82), the log2 fold change is 0.06.

Take NOS1AP (UniProt O75052): the log2 fold change is 0.046.

Regarding NAGPA (UniProt Q9UK23), the log2 fold change was -0.133.

Take NIPSNAP2 (UniProt C9J7B1): the log2 fold change is 0.01.

Take NDUFB1 (UniProt O75438): the log2 fold change was -0.009.

As to NA (UniProt B2RBV5), the log2 fold change was 0.002.

As for NKAP (UniProt Q8N5F7), the log2 fold change was -0.165.

On to MORC2 (UniProt Q9Y6X9), for which the log2 fold change was -0.002.

For MOB3B (UniProt Q86TA1), the log2 fold change is 0.018.

NDUFA7 (UniProt M0R0N0): the log2 fold change was 0.052.

Regarding NNMT (UniProt P40261), the log2 fold change was -0.04.

With MT-ND2 (UniProt P03891), the log2 fold change was 0.079.

Regarding MLST8 (UniProt Q9BVC4), the log2 fold change is 0.038.

With MYH16 (UniProt Q9H6N6), the log2 fold change is -0.069.

As for MOB2 isoform 3 (UniProt Q70IA6), the log2 fold change was -0.121.

As for MLH1 (UniProt P40692), the log2 fold change is 0.11.

Turning to OGFOD2 (UniProt Q6N063), the log2 fold change was 0.059.

MMADHC (UniProt Q9H3L0): the log2 fold change is 0.029.

As to NA (UniProt J3KR12), the log2 fold change is 0.

For NELFCD (UniProt Q8IXH7), the log2 fold change is 0.

Consider NIPSNAP3B (UniProt Q9BS92), for which the log2 fold change is 0.016.

For NAP1L1 (UniProt B7Z9C2), the log2 fold change was -0.002.

As for NA, A0A494C071, the log2 fold change is 0.043.

With NRGN (UniProt Q92686), the log2 fold change was -0.14.

MYO19 (UniProt Q96H55): the log2 fold change was 0.039.

Source of the values: the supplement of paper PMC10849652.
